Screen size: about 72,000 compounds; about 710 (0.99%) were called active. Entries that show only a call come without a potency. Roughly 7% stayed inconclusive and do not appear here. The sample as a whole holds a higher share of actives than the screen did. A number with no mark means an inactive call. The call rests on the fitted dose curve; in most records, active means well fitted inhibition curve with a large enough effect; inconclusive means small, poorly fitted or top-dose-only effect; inactive means no such curve, though single readings can be large or run the other way.
assay: qHTS Assay for Inhibitors of the ERK Signaling Pathway using a Homogeneous Screening Assay; settings: HEK293-V1b, vasopressin-stimulated pERK AlphaScreen; series mostly up to 57.5 µM; further: nearly all actives have a fitted effect of over 55% in size
Description: qHTS Assay for Inhibitors of the ERK Signaling Pathway using a Homogeneous Screening Assay; further: nearly all actives have a fitted effect of over 55% in size
NIH Chemical Genomics Center [NCGC]
NIH Molecular Libraries Screening Centers Network [MLSCN]
Assay Submitter (PI): Dr. Wei Zheng, NCGC/NIH
The Ras/extracellular-signal-regulated kinase (ERK) mitogen activated protein (MAP) kinase signaling pathway (ERK1/2 cascade) plays is a key role in transmitting signals from the cell surface to the nucleus (Nishida and Gotoh 1993; Chang and Karin, 2001). The cascade is initiated by the small G-protein Ras, which recruits Raf […], where activation occurs. Alternatively, this pathway can be activated by elevating intracellular cAMP.
Activation of the ERK pathway is essential in increased cell division and cell survival. Sustained and constitutive activation of the ERK pathway, however, has been linked to uncontrolled cell proliferation, increased cell survival, and tumor progression. Thus, the ERK has been as an attractive target for cancer chemotherapy in the past few years (Sebolt-Leopold and Herrera, 2004). Given its physiological and pathological importance, assessment of ERK phosphorylation has been broadly performed in both basic research and drug discovery. Most assays for the measurement of ERK phosphorylation use the antibody-based detection methods, such as western blot and ELISA. These assays require multiple reagent additions with cell wash steps and are not suitable for high throughout screening.
The current cell-based ERK phosphorylation assay was performed using AlphaScreen platform. AlphaScreen is a two bead-based proximity-dependent chemical energy transfer luminescent assay platform. The assay reagents (ERK SureFire(TM) kit) were supplied from TGR BioSciences (Australia). In the presence of specific antibodies, phosphorylated ERK will bring "donor" and "acceptor" beads to a proximity range (<200 nm), and subsequently lead a chemical luminescent reaction upon exciting donor beads with 680 nm laser. To exclude the assay-related false positives, we used a biotinylated rabbit IgG to perform counter-screen. The biotinylated antibody mimics the phosphorylated ERK1/2 for bringing streptavidin coated beads and protein-A coated beads to a proximity range for the AlphaScreen detection.
NCGC Assay Protocol Summary:
HEK293 cells stably expressing type-1 vasopressin receptor (V1b) were maintained in DMEM medium (Invitrogen, Carlsbad, CA) at 37C under a humidified atmosphere containing 5% CO2 and 95% air. The medium contained 10% FBS, 2 mM L-glutamine, non-essential amino acid, pyruvate and 50 U/ml penicillin and 50 ug/ml streptomycin (Invitrogen). The aliquots of frozen cells were stored at -135C and used for the compound screening. All compounds were screened as titrations from 0.6 nM to 46 uM final concentration. Vasopressin was used to stimulate the ERK phosphorylation pathway. The ERK phosphorylation in cells was determined using an AlphaScreen assay kit provided by PerkinElmer. Data were normalized to the controls for basal activity (DMSO only) and 100% activation (25 nM vasopressin). AC50 values were determined from concentration-response data modeled with the standard Hill equation.
(1) Seed 4 ul/well of resuspended frozen HEK293 cells containing 2000 cells in white 1536-well plates for overnight with 1% FBS at 37C under a humidified atmosphere containing 5% CO2 and 95% air.
(2) Add 23 nL compounds in DMSO solution. The final titration was 0.6 nM to 46 uM.
(3) Incubate at 37C for 30 min.
(4) Dispense 0.5uL vasopressin (25 nM in final)
(5) Incubate at 37C for 5 min.
(6) Dispense 0.5uL of 1:2 diluted 5x lysis buffer.
(7) Incubate at 37C for 10 min.
(8) Dispense 1.5uL of mixture of activation buffer and reaction buffer with AlphaScreen beads (streptavidin donor beads and protein-A acceptor beads, 10 ng/well for each).
(9) Incubate at room temperature for 5 hr.
(10) Detect the assay plate in an EnVision plate reader (PerkinElmer) using the AlphaScreen detection mode.
[…]
Potency means the concentration at half of the fitted maximal effect.

Row | SMILES | Potency | activity, negative = inhibition
1 | CN1[C@@H]2CC[C@H]1CC(OC(=O)c1cc(Cl)cc(Cl)c1)C2 (stereo not given in full) | inactive | 
2 | C[C@]12CC[C@H](O)CC1=CC[C@@H]1[C@H]2CC[C@]2(C)C(=O)CC[C@H]12 | inactive | 
3 | C[C@H](CCC(=O)O)[C@H]1CC[C@@H]2[C@H]3CC[C@H]4C[C@H](O)CC[C@@]4(C)[C@@H]3CC[C@@]21C |  | -8.67% [at 11.5 µM]
4 | CC(C)(Cc1c[nH]c2ccc(Cl)cc12)NCCOc1ccccc1OCC1CC1 | 39.8 µM (active) | 
5 | CNC(C)[C@@H](O)c1ccccc1 (stereo not given in full) | inactive | 
6 | CSC1=NP(=S)(SC)N(C)c2nc3n(c21)CCC3 (stereo not given) | 15.8 µM (active) | 
7 | C[N+]1(C)C2CC(OC(=O)C(CO)c3ccccc3)CC1[C@@H]1O[C@H]21 (stereo not given in full) | inactive | 
8 | CNCC[C@H](Oc1ccc(C(F)(F)F)cc1)c1ccccc1 | inactive | 
9 | CC(C)C(N)C(=O)OCCOCn1cnc2c(=O)[nH]c(N)nc21 (stereo not given) | inactive | 
10 | COC1CC(OC2CC[C@@]3(C=O)C4CC[C@]5(C)C(C6=CC(=O)OC6)CC[C@@]5(O)C4CC[C@]3(O)C2)OC(C)C1O (stereo not given in full) | inactive | 
11 | Clc1cccc(Cl)c1Cl | inactive | 
12 | BrC1C(Br)C(Br)C(Br)C(Br)C1Br (stereo not given) | inactive | 
13 | CN1[C@@H]2CC[C@H]1CC(NC(=O)c1nn(C)c3ccccc13)C2 (stereo not given in full) | inactive | 
14 | O=[N+]([O-])c1ccc(Cl)c(Cl)c1 | inactive | 
15 | N#Cc1c(Cl)c(Cl)c(Cl)c(C#N)c1Cl | 2 µM (active) | 

Source: PubChem BioAssay AID995 (National Center for Advancing Translational Sciences (NCATS), 2007)
